# PubChem BioAssay (Tox21)
# Records with an inconclusive call do not appear. Where a call stands in place of a potency, no number is given. Values without a mark were called inactive. Activity calls are given as the source filed them. The call rests on the fitted dose curve; in most records, active means well fitted cell-killing curve with a large enough effect in the repeat runs; inconclusive means weak or mixed curves, or effect the other way; inactive means flat fitted curve, though single readings scatter.
# Test: cAMP Responsive Elements (CRE) small molecule antagonists, cell-based qHTS assay: qHTS cell viability counter screen (AID 2060913); further: nearly all actives have a fitted effect of over 40% in size
# Conditions: CRE-bla HEK293T viability, CellTiter-Glo luminescence, 5 h; series mostly up to 92.4 µM
# Procedure, shortened: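 HEK293T CRE-bla, 2,000 cells/well, 18 h preincubation; cpd in DMSO + NKH477 0.25 uM final, 3 h 37 C/5% CO2; LiveBLAzer 2 h RT, then CellTiter-Glo 30 min RT, luminescence.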
# Potency means the concentration at half of the fitted maximal effect.
SMILES,Potency,"viability change, negative = cytotoxic"
CC1COC(=O)O1 (stereo not given),inactive,–
CCCCC(CC)COC(=O)/C=C\C(=O)OCC(CC)CCCC (stereo not given),inactive,–
CC(=O)O[C@@H]1C(=O)O[C@@H]2[C@H]1OC(=O)[C@@H]2OC(C)=O,inactive,–
Nc1cc(C(Cl)=C(Cl)Cl)c(S(N)(=O)=O)cc1S(N)(=O)=O,inactive,–
CCCCCCc1ccc(N)cc1,inactive,–
CC(=O)O[C@H]1C[C@@H]2CC[C@@H]3[C@H](CC[C@@]4(C)[C@H]3C[C@H]([N+]3(C)CCCCC3)[C@@H]4OC(C)=O)[C@@]2(C)C[C@@H]1N1CCCCC1,inactive,–
C[N+](C)(CCOc1ccccc1)Cc1cccs1,inactive,–
NC(=S)N/N=C/c1cccnc1,inactive,–
CCc1cc(SCc2sc(-c3ccc(C(F)(F)F)cc3)nc2CN2CCN(c3ccc(OC)cc3)CC2)ccc1OCC(=O)O,54.5 µM (active),–
CCCN1C[C@H](CSC)C[C@@H]2c3cccc4[nH]cc(c34)C[C@H]21,inactive,–
Cc1cc(Cl)c(C)cc1Cl,inactive,–
CN(C(=O)C(Cl)Cl)c1ccc(OC(=O)c2ccco2)cc1,inactive,–
[Cl][Pt-2]([Cl])([Cl])[Cl],inactive,–
Clc1ccc(C(Cn2ccnc2)OCc2ccsc2Cl)c(Cl)c1 (stereo not given),inactive,–
CCCOC(=O)c1cc(O)c(O)c(O)c1,inactive,–
N#C/C(=C1\SCC(c2ccccc2Cl)S1)n1ccnc1 (stereo not given),inactive,–
NCC1CCCC(CN)C1 (stereo not given),inactive,–
Cc1ccc2oc(=O)ccc2c1,inactive,–
CCN(CC)CCNC(=O)c1cc(Cl)c(N)cc1OC,inactive,–
CCCC(=O)OCCC(C)CCC=C(C)C (stereo not given),inactive,–

SMILES,Potency,"viability change, negative = cytotoxic"
N=c1nc(N2CCCCC2)cc(N)n1O,inactive,–
Cc1cnccn1,inactive,–
CCCN1C=CN(C)C1,inactive,–
OCCOCCN1CCN(C2=Nc3ccccc3Sc3ccccc32)CC1,inactive,–
CC1(C)C(=O)N(CO)C(=O)N1CO,inactive,–
O=C(/C=C/c1ccccc1)OCCc1ccccc1,inactive,–
C=C(C)C(=O)OCCCC,inactive,–
O=C(NCCc1c[nH]c2ccccc12)c1cccnc1,inactive,–
CCC(=O)c1c(O)cc(O)cc1O,inactive,–
Cc1cn([C@H]2C[C@H](F)[C@@H](CO)O2)c(=O)[nH]c1=O,inactive,–
C=COCCCC,inactive,–
Cc1ccc(S)cc1,inactive,–
NCCS,inactive,–
CCC(Cl)CC(Cl)C(Cl)C(Cl)C(Cl)C(C)Cl (stereo not given),–,-10.4% [at 18.9 µM]
COC(=O)C(C)O (stereo not given),inactive,–
CCCCCCOCCO,inactive,–
Cc1cccc(C)c1OCC(C)N (stereo not given),inactive,–
CC[C@H](NC(=O)c1cc(F)ccc1NS(=O)(=O)c1cccc2cccnc12)c1ccccc1,inactive,–
ON=C1CCCCC1,inactive,–
O=C1OCCO1,inactive,–
